Test results reported in PubChem BioAssay (NCI).
The panel holds about 83,000 compounds, 20% with a hit somewhere; the sample as a whole holds those more often.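 Method: cells in 96-well plates; compound added at one concentration; 48 h incubation; percent growth measured; values under 10 scored active.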 Values without a mark were called inactive. The source made the active and inactive calls.

Columns and labels:
Assay in all cases: NCI-60 one-dose screen, 48 h (100 = growth as untreated, 0 = no growth, -100 = all killed)
Conditions in all cases: 10 µM unless noted
[1] = test system: T-47D breast
[2] = test system: BT-549 breast
[3] = test system: MDA-MB-435 melanoma
[4] = test system: SW-620 colon
[5] = test system: MCF7 breast
[6] = test system: HCT-116 colon
[7] = test system: HCC-2998 colon
[8] = test system: KM12 colon

| SMILES | growth [1] | growth [2] | growth [3] | growth [4] | growth [5] | growth [6] | growth [7] | growth [8] |
| --- | --- | --- | --- | --- | --- | --- | --- | --- |
| CCC(c1cccc(Br)c1)C(C(=O)O)c1ccc(OC)cc1 (stereo not drawn) | 108% | 113% | 29.9% | 93.2% | 93% | 112% | 93.5% | 83.3% |
| Cc1oc2ncnc(Nc3ccccc3)c2c1C(=O)NCCO | 99.4% | 90.1% | 102% | 95.1% | 98.6% | 99.3% | 103% | 95.2% |
| COC12CC(=O)C(C(C)=O)=C(O)C1(C)c1c(O)c(C)c(O)c(C(C)=O)c1O2 (stereo not drawn) | 81% | 78.7% | 87.3% | 80.2% | 80.9% | 80.6% | 65.9% | 49.6% |
| O=C(CN1CCN(c2cc3c(cc2F)c(=O)c(C(=O)O)cn3C2CC2)CC1)Nc1ccc(C(=O)/C=C/c2ccccc2)cc1 | 85.1% | 9.61% (active) | 19.2% | 41% | 12.5% | -83.6% (active) | 70.1% | 25.3% |
| COc1ccc(/C(=N/O)c2cc(F)c(F)c(OC)c2F)cc1O | 28.4% | 33.5% | -35.7% (active) | 15.2% | 18.7% | 15.6% | 42.7% | 29.3% |
| CCN(Cc1ccc(CN(CC)C(=O)C(Cl)(Cl)Cl)cc1)C(=O)C(Cl)(Cl)Cl | 78.2% | 78.3% | 83.7% | 89% | 89.2% | 56.4% | 92.4% | 81.5% |
| C=C1C(=O)O[C@H]2[C@H]1CC/C(Cn1cc(-c3ccc(N)cc3)nn1)=C\CC[C@@]1(C)O[C@@H]21 | -40.4% (active) | -43.3% (active) | -7.57% (active) | -44.8% (active) | 2.62% (active) | -56% (active) | 50.8% | 51.5% |
| Cc1ccc2nc(-c3c(CCCO)noc3N)[nH]c(=O)c2c1 | 107% | 102% | 110% | 103% | 88.7% | 102% | 128% | 102% |
| O=S(=O)(NCCCNc1cc(-c2cn(-c3ccccc3)nc2-c2cccc(O)c2)ccn1)c1cccc2ccccc12 | 33.1% | 37.1% | 32.8% | 22.5% | 15.8% | 28.1% | -71% (active) | 25.5% |
| O=C(CN1CCN(c2cc3c(cc2F)c(=O)c(C(=O)O)cn3C2CC2)CC1)Nc1ccc(C(=O)/C=C/c2ccc(Cl)cc2)cc1 | 106% | 91.1% | 101% | 111% | 91.7% | 41.3% | 103% | 120% |
| C=C1C(=O)O[C@H]2[C@H]1CC/C(COC(=O)NCc1cc(OC)cc(OC)c1)=C\CC[C@@]1(C)O[C@@H]21 | -8.17% (active) | -5.77% (active) | -29.1% (active) | -50.5% (active) | 0.19% (active) | -60.4% (active) | 63.8% | 45.1% |
| COc1cc(Cn2c(SCCC(=O)Nc3ccc(F)cc3)nc3ccccc3c2=O)cc(OC)c1OC | 77.8% | 92.6% | 106% | 97.9% | 91% | 65.3% | 95.7% | 99.3% |
| CC(C)[C@H](CO)Nc1nc(Nc2ccc(C(=O)NCCNS(=O)(=O)c3cccc4c(N(C)C)cccc34)c(Cl)c2)c2ncn(C(C)C)c2n1 | 20.6% | -37.9% (active) | 0.754% (active) | 4.97% (active) | 6.04% (active) | 4.44% (active) | 15.7% | -9.33% (active) |
| CC1CCN(C(=O)CSc2nc3sc4c(c3c(=O)[nH]2)CCCC4)CC1 | 102% | 95.2% | 95.6% | 108% | 109% | 112% | 120% | 120% |
| CCOC(=O)c1cc(/C(=N\O)c2cc(OC)c(OC)c(OC)c2)n2c(C)cccc12 | 27.7% | 19.4% | -10.2% (active) | 23.3% | 17.1% | 27.2% | 70.8% | 27.9% |
| CCC1CCc2nc3sc(C(=O)Nc4ccccc4C)c(N)c3cc2C1 (stereo not drawn) | 63.6% | 74.7% | -38.4% (active) | 26.9% | 15.2% | 25.5% | 62.2% | 29.6% |

| SMILES | growth [1] | growth [2] | growth [3] | growth [4] | growth [5] | growth [6] | growth [7] | growth [8] |
| --- | --- | --- | --- | --- | --- | --- | --- | --- |
| CN(C)c1ccc(/C=C\N=Nc2ccc(Br)cc2)cc1 | 37.1% | 69.1% | 41.7% | 29.5% | 36.8% | 50.6% | 83% | 29.6% |
| Nc1c(C(=O)Nc2ccccc2)sc2nc3c(cc12)CCCCC3 | 42.2% | 48.8% | -50.7% (active) | 24.2% | 12.1% | 11.2% | 43.5% | 12.2% |
| COc1cc(C2C3=C(COC3=O)Nc3c2ccc2c3CCCC2)cc2c1OCO2 (stereo not drawn) | 73.5% | 9.86% (active) | -16.9% (active) | 23.1% | 16.3% | 0.327% (active) | 5.11% (active) | -34.8% (active) |
| COc1cc(C2CC(c3c(C)[n+]([O-])c4ccccc4[n+]3[O-])=NN2)cc(OC)c1OC (stereo not drawn) | 95.4% | 104% | 95.6% | 101% | 91.8% | 104% | 76.1% | 104% |
| COc1cc(NCCN=C(N)NC(N)=NC(C)C)c2ncccc2c1 | -5.22% (active) | 52.4% | 103% | 88.4% | -55.7% (active) | 28.1% | 82.9% | 29.9% |
| Cn1cc(C=O)c2ccccc21 | 102% | 106% | 106% | 95.1% | 99.3% | 102% | 100% | 102% |
| CN1CCN(c2ccc3cc(-c4nc5ccccc5[nH]4)c(=O)oc3c2)CC1 | 76.9% | 87.7% | 99.5% | 107% | 73.6% | 81.9% | 114% | 90% |
| O=C1c2ccccc2C(=O)c2c1oc1oc3c(c(=O)c21)c(=O)n(-c1ccccc1)c1ccccc31 | 4.47% (active) | 12.3% | 87.8% | 18.6% | 51.6% | 41.7% | 42.9% | 18.9% |
| Cc1cccc(NC(=O)c2sc3nc4c(cc3c2N)CCCC4)c1 | 53.5% | 50.8% | -22.9% (active) | 36% | 11.3% | 22.3% | 70.6% | 22.9% |
| CCOC(=O)/C=C\C(=O)NC(N)=O | 89.1% | 100% | 106% | 107% | 96.3% | 86.4% | 95.2% | 106% |
| COc1ccc(C2CC(=O)Nc3c2c(C)nn3-c2nc3ccccc3[nH]2)cc1OC (stereo not drawn) | 65.7% | 75.5% | 24.7% | 78.3% | 46.4% | 17.4% | 96.5% | 82.6% |
| COC1=CC(c2ccc[nH]2)=N/C1=C\c1[nH]c(C)c(C(=O)CCC(=O)Oc2ccc3c(c2)CCC2C3CC[C@]3(C)[C@@H](O)CC[C@@H]23)c1C (stereo partly drawn) | 20.5% | 27% | 11.9% | -51.1% (active) | 13.6% | -84.2% (active) | 9.51% (active) | 3.48% (active) |
| COc1ccc(C2CC(c3cccs3)=NN2c2ccc(S(=O)(=O)NC(=O)Nc3ccc(C)cc3)cc2)cc1 (stereo not drawn) | 78.8% | 74.2% | 61.9% | 106% | 97.1% | 85.1% | 109% | 97.4% |
| Cn1c(-c2nonc2NC(=O)c2ccc(F)cc2)nc2ccccc21 | 96.5% | 109% | 107% | 105% | 89.1% | 106% | 100% | 103% |
| c1cncc(CNc2ccccc2-c2nnc(Nc3ccc4c(c3)OCCO4)o2)c1 | 73.6% | 16.6% | -20.3% (active) | 23.2% | 20.9% | 9.5% (active) | 9.58% (active) | 3.03% (active) |
